Assay results reported in PubChem BioAssay (NCATS).
Records with an inconclusive call do not appear. Calls of active or inactive are those of the source. Unless noted, calls come from the whole dose curve; as a rule, active = well fitted curve in the direction sought with a large enough effect; inconclusive = small, poorly fitted or top-dose-only effect, or another doubt; inactive = no such curve, though single readings can be large; an effect the other way counts as inactive or inconclusive. Starred links: 1 amine or outer side, 2 acyl side, 3 side chain; linkers in the order of their positions; H or OH if unused. Positions of bridges follow the written chain, without caps; N, C: chain ends. Non-standard residues stand in square brackets, D forms with d. Residues, ends and D or L forms follow the SMILES beside them. *: point of attachment. X4 = NC1=N[C@@H](O)C[C@H]([C@H](N[*:1])C(=O)[*:2])N1; ΔAla(3-NHCONH2) = NC(=O)NC=C(N)C(=O)O; β3hOrn = NCCC[C@H](N)CC(=O)*; Dap = NC[C@H](N)C(=O)O

Tests used:
[1] = qHTS profiling of the MIPE4 collection as inhibitors of Plasmodium falciparum (DD2) proliferation (AID 743345; call rule not given here); details: P. falciparum Dd2 in erythrocytes, SYBR Green DNA, 72 h; at 5.51 µM (top of the series) unless noted
In short: (§1)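 Erythrocytes infected with P. falciparum (0.3% parasitemia, 2.5% hematocrit) incubated with compounds 72 h at 37 C, 5% CO2. Lysis with saponin/Triton buffer containing SYBR Green I, overnight at room temperature in the dark; DNA fluorescence (485/535 nm) normalised to 0.29 uM artemisinin and DMSO.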

[2] = qHTS profiling of the MIPE4 collection as inhibitors of Plasmodium falciparum (DD2) proliferation (Rep 2) (AID 743346; call rule not given here); details: P. falciparum Dd2 in erythrocytes, SYBR Green DNA, 72 h; at 5.51 µM (top of the series) unless noted
In short: as §1

[3] = qHTS profiling of the MIPE4 collection as inhibitors of Plasmodium falciparum (HB3) proliferation (AID 743347; call rule not given here); details: P. falciparum HB3 in erythrocytes, SYBR Green DNA, 72 h; at 5.51 µM (top of the series) unless noted
In short: as §1

[4] = target: ATP-dependent 6-phosphofructokinase (Trypanosoma brucei brucei) (UniProt O15648); test: qHTS Assay to Find Inhibitors of T. brucei phosphofructokinase: hit validation (AID 492961);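 note: luminescence reports ADP formed as PFK phosphorylates fructose-6-phosphate with ATP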; details: T. brucei PFK, ADP-Glo luminescence; series mostly up to 24.3 µM
Chain of ATP-dependent 6-phosphofructokinase (Trypanosoma brucei brucei) (O15648 whole entry, looked up): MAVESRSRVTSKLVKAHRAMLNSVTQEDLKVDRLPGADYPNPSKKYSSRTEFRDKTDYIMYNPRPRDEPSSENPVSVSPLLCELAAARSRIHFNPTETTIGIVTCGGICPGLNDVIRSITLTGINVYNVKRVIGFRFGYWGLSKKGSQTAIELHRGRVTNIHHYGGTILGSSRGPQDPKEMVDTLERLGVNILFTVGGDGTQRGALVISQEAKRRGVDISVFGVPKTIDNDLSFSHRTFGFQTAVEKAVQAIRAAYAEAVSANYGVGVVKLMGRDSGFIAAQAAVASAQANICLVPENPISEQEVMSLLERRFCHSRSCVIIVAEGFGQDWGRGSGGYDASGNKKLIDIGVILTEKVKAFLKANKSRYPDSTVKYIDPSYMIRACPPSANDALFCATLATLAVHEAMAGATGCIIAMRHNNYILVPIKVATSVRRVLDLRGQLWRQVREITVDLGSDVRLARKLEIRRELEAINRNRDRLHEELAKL
In short: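 Inhibition of parasite PFK is measured as reduced ADP formation, quantified via luciferase after ATP depletion. Assay used 0.1 mM ATP, 0.5 mM F6P, 1.25 nM enzyme, 45 min incubation.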

[5] = tested on: ATS189; test: qHTS profiling for inhibitors of Plasmodium falciparum proliferation (AID 504749); note: nearly all actives have a fitted effect of over 60% in size; note: potency is the fitted concentration of half-maximal effect; details: P. falciparum in erythrocytes, SYBR Green DNA, 72 h; series mostly up to 12.8 µM
In short: (§2)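 Readout was DNA-dye fluorescence from lysed cultures, ex 485/em 535 nm. Parasitized red cells had grown 72 h with compound; data scaled between 0.29 uM artemisinin and DMSO wells and corrected using vehicle-only plates.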

[6] = tested on: ATS95; test: as above; details: P. falciparum in erythrocytes, SYBR Green DNA, 72 h; series mostly up to 12.8 µM
In short: as §2

[7] = tested on: CP185; test: as above; details: P. falciparum in erythrocytes, SYBR Green DNA, 72 h; series mostly up to 12.8 µM
In short: as §2

[8] = tested on: CP201; test: as above; details: P. falciparum in erythrocytes, SYBR Green DNA, 72 h; series mostly up to 12.8 µM
In short: as §2

[9] = tested on: CP238; test: as above; details: P. falciparum in erythrocytes, SYBR Green DNA, 72 h; series mostly up to 12.8 µM
In short: as §2

[10] = tested on: CP262; test: as above; details: P. falciparum in erythrocytes, SYBR Green DNA, 72 h; series mostly up to 12.8 µM
In short: as §2

[11] = tested on: CP266; test: as above; details: P. falciparum in erythrocytes, SYBR Green DNA, 72 h; series mostly up to 28.7 µM
In short: as §2

[12] = tested on: CP305; test: as above; details: P. falciparum in erythrocytes, SYBR Green DNA, 72 h; series mostly up to 12.8 µM
In short: as §2

[13] = tested on: CP335; test: as above; details: P. falciparum in erythrocytes, SYBR Green DNA, 72 h; series mostly up to 12.8 µM
In short: as §2

[14] = tested on: DFO2036; test: as above; details: P. falciparum in erythrocytes, SYBR Green DNA, 72 h; series mostly up to 12.8 µM
In short: as §2

[15] = tested on: ECU; test: as above; details: P. falciparum in erythrocytes, SYBR Green DNA, 72 h; series mostly up to 12.8 µM
In short: as §2

[16] = tested on: HB3; test: as above; details: P. falciparum in erythrocytes, SYBR Green DNA, 72 h; series mostly up to 12.8 µM
In short: as §2

[17] = tested on: PC26; test: as above; details: P. falciparum in erythrocytes, SYBR Green DNA, 72 h; series mostly up to 12.8 µM
In short: as §2

[18] = tested on: PC49; test: as above; details: P. falciparum in erythrocytes, SYBR Green DNA, 72 h; series mostly up to 12.8 µM
In short: as §2

[19] = tested on: TAB109; test: as above; details: P. falciparum in erythrocytes, SYBR Green DNA, 72 h; series mostly up to 12.8 µM
In short: as §2

[20] = tested on: TAB113; test: as above; details: P. falciparum in erythrocytes, SYBR Green DNA, 72 h; series mostly up to 12.8 µM
In short: as §2

NCCC[C@H](N)CC(=O)N[C@H]1CNC(=O)[C@H]([C@H]2C[C@H](O)N=C(N)N2)NC(=O)C(=CNC(N)=O)NC(=O)[C@H](CO)NC(=O)[C@H](CO)NC1=O (β3hOrn-[Dap]SS[ΔAla(3-NHCONH2)][X4]; lactam 1-C)
92.5%: parasite growth, % of control (lower = inhibition) [2]
79.9%: parasite growth remaining, % of DMSO control (lower = more inhibition) [1]
71.8%: growth, % of control [3]

COc1cc(/C=C/C(=O)/C=C(O)/C=C/c2ccc(O)c(OC)c2)ccc1O
inactive: outcome [4] | Potency [5] | Potency [6] | Potency [7] | Potency [8] | Potency [9] | Potency [10] | Potency [11] | Potency [12] | Potency [13] | Potency [14] | Potency [15] | Potency [16] | Potency [18] | Potency [19] | Potency [20]
active: Potency [17] 12 µM
